Here are results for 93 molecules from PubChem BioAssay AID743395 (Broad Institute, 2014).

SMILES strings stand for the structures. About 480 (40%) of roughly 1,200 compounds were called active. No rule for the calls is given here. The set was probably picked from earlier hits. The list is a sample of the results. Entries with a potency or affinity are not part of this list.

The assay in a line: HepG2 cell cytotoxicity, dose response, cytotoxicity control, CellTiter-Glo luminescence, cherry-pick, set 2 (AID 743395). To be noted: HepG2 viability, CellTiter-Glo ATP luminescence, 72 h; series mostly up to 26 µM.
Take `O=C(COC(=O)Cc1ccsc1)Nc1cccc(F)c1`: the call was inactive.
The entry for `COc1ccccc1OCCNC(=O)CCNC(=O)c1ccccc1OC` is “inactive”; for `COc1cccc2cc(C(=O)NCCN3CCOCC3)c(=O)oc12` it is “inactive”.
Turning to `NS(=O)(=O)c1ccc(NC(=O)c2cccc3cc4ccccc4nc23)cc1`, the molecule was called inactive.
Consider `O=C1NC(Cc2ccc(O)cc2)c2nc3ccc(Br)cc3c(=O)n2-c2cc3ccccc3cc21` (stereo not drawn), for which the result was inactive.
On to `COc1ccccc1S(=O)(=O)N1CC[C@@H]2[C@@H](CO)N(C)c3ccc(-c4ccc(F)cc4)cc3[C@@H]21`, for which the call was inactive.
On to `COc1ccccc1Cc1c(-c2ccc(Cl)cc2)nc2ccc(Br)cn12`, for which the call was inactive.
With `O=C(O)CCCCCCCCc1cn(Cc2ccc(C(=O)c3ccccc3)cc2)nn1`, the molecule was called inactive.
In the case of `CC1CCN(S(=O)(=O)N2CCCC(C(=O)NCc3ccccc3Cl)C2)CC1` (stereo not drawn), the molecule was called inactive.
Consider `C[C@@](Cc1ccc(O)c(O)c1)(NN)C(=O)O`, for which the outcome was inactive.
`Cc1ccc(Nc2nc(CSc3nnc(-c4cccnc4)n3-c3ccccc3F)cs2)cc1`: the result was inactive.
Consider `COc1ccc(NC(=O)c2cc(C3CC3)on2)c(OC)c1`, for which the molecule was called inactive.
In the case of `Cc1cc(C(=O)CCC(=O)NC(C)c2ccc(S(N)(=O)=O)cc2)c(C)s1` (stereo not drawn), the molecule was classed as inactive.
As to `Cc1c(Cl)cccc1NC(=O)C1CC(=O)N(C2CCCC2)C1` (stereo not drawn), the outcome was inactive.
Take `COCCNC(=O)C1CCCN(C(=O)c2cc(-c3cccs3)oc2C)CC1` (stereo not drawn): the result was inactive.
`O=C1NN(c2cccc(Br)c2)C(=O)/C1=C\c1ccc(O)cc1`: the molecule was classed as inactive.
In the case of `O=C1c2cccc3c([N+](=O)[O-])ccc(c23)C(=O)N1Cc1cccnc1`, the call was inactive.
To `Cc1ccc(N2C(=O)c3cccc4c([N+](=O)[O-])ccc(c34)C2=O)c2cccnc12` belongs “inactive”.
To `CCN1C(=O)c2cccc3c(S(=O)(=O)N(C(C)=O)c4ccc(OC(C)=O)cc4)ccc1c23` belongs “inactive”; to `CCOc1ccc(NC(=O)c2ccc(NC(=O)CN3C(=O)C(=O)N(CC(C)C)C3=O)cc2)cc1`, “inactive”; to `CC1C2CCC(C2)C1OC(=O)c1ccccc1C(=O)O` (stereo not drawn), “inactive”.
To `CCCCn1nc(NC(=O)CC)c2cc3cc(OC)ccc3nc21` belongs “inactive”; to `O=C1CCC(CCc2nc3ccccc3[nH]2)(c2ccccc2)C(=O)N1` (stereo not drawn), “inactive”; to `N#C/C(=C\c1ccccn1)c1nc2ccccc2s1`, “inactive”.
`O=C(C[C@@H]1C[C@H]2c3cc(NC(=O)CC4CC4)ccc3O[C@H]2[C@H](CO)O1)NCc1cccc(F)c1`: the outcome was inactive.
In the case of `COC(=O)C1(C)CCCC2(C)C3CCC(C(C)C)C(CO)C3C(CO)CC12` (stereo not drawn), the outcome was inactive.
Take `CCSc1nnc(N2C(=O)C(O)=C(C(=O)c3ccco3)C2c2cccc(OC)c2)s1` (stereo not drawn): the result was inactive.
On to `Cc1cccc(C)c1OCC(=O)OCC(=O)Nc1ccc(Cl)cn1`, for which the outcome was inactive.
`O=C(Nc1ccc(Cl)cn1)c1cccc2ccccc12`: the outcome was inactive.
The entry for `CC(=Nc1ccccc1O)c1sc2ccccc2c1O` is “inactive”; for `COc1ccc(N=C2C(=O)N3CCCc4cccc2c43)cc1` it is “inactive”; for `CCN(C(=O)CSc1nc2ccccc2c(=O)n1-c1ccccc1F)C1CCS(=O)(=O)C1` (stereo not drawn) it is “inactive”.
In the case of `O=C(CN1C(=O)NC2(CCCCCCC2)C1=O)Nc1ccc(Br)cc1`, the outcome was inactive.
For `Nc1ccccc1C(=O)N1O[C@@H]2C=C[C@H]1C2`, the outcome was inactive.
As to `CCOC(=O)c1sc(NC(=O)c2c(CC)noc2C)nc1C`, the result was inactive.
`CCOC(=O)c1sc2nc(Cc3ccc(Cl)cc3)[nH]c(=S)c2c1C`: the result was inactive.
As for `Cc1noc(C)c1C(=O)NCC1COc2ccccc2O1` (stereo not drawn), the molecule was classed as inactive.
On to `CC1CCN(C(=O)c2ccc(S(=O)(=O)N3CCCC3)cc2)CC1`, for which the molecule was called inactive.
The entry for `N#CC1c2ccccc2-c2ccccc2N1C(=O)c1ccccc1` (stereo not drawn) is “inactive”; for `Cc1ccc(NC(=O)CSC2=NN3CCCC(=O)N=C3S2)c(C)c1` it is “inactive”; for `Fc1ccccc1/C=N/NC(=S)Nc1ccc(Cl)cc1Cl` it is “inactive”.
The entry for `COc1ccc(Cl)cc1NC(=O)CN(C)CC(=O)Nc1cc(OC)c(OC)c(OC)c1` is “inactive”; for `CC(=O)Nc1ccc(NC(=O)COc2cccc3c2OC(C)(C)C3)cc1` it is “inactive”.
As for `COc1cccc(NC(=O)CN2C(=O)NC3(CCCCCC3)C2=O)c1`, the call was inactive.
For the molecule `CCOC1=C/C(=C/c2c(N)n3nc(S(=O)(=O)CC)sc3nc2=O)C=CC1=O`, the outcome was inactive.
To `Fc1ccc(/C=N/NC(=S)Nc2ccc(Cl)cc2Cl)cc1` belongs “inactive”; to `Cc1cccc(NC(=O)c2ccccc2NC(=O)C2CCCCC2)c1C`, “inactive”.
In the case of `COc1ccc(C=NNC(=O)CCCC(=O)NN=Cc2ccc(OC)c(O)c2)cc1O`, the call was inactive.
To `COc1cc(/C=C/C(=O)c2ccc3c(c2)OCO3)cc(Cl)c1O` belongs “inactive”.
Regarding `COc1ccc(/C=N/NC(=O)c2c(C)nc3ccc(Br)cn23)cc1OC`, the result was inactive.
Consider `Cc1cc(NC(=O)CN2C(=O)NC3(CCCCCC3)C2=O)ccc1Br`, for which the result was inactive.
For the molecule `Cc1cnc(NC(=O)CCc2ccccc2)s1`, the molecule was classed as inactive.
For `COc1cc(C(=O)NCC2CCCO2)ccc1OCc1ccc(Cl)cc1` (stereo not drawn), the molecule was called inactive.
On to `CCn1c(SC(C)C(=O)NCC2CCCO2)nc2ccccc21` (stereo not drawn), for which the molecule was classed as inactive.
Take `CCC1=Nc2cc(C(=O)NCc3cccnc3)ccc2Sc2ccc(C)cc21`: the molecule was called inactive.
On to `COc1ccccc1OCC(O)CN1C(=O)NC(C)(C)C1=O` (stereo not drawn), for which the call was inactive.
As to `C/C=C/c1ccc([C@H]2[C@@H](CNC(=O)CC)N(C(=O)COC)[C@H]2CO)cc1`, the outcome was inactive.
On to `CCN(C(=O)COC(=O)/C=C/c1c(C)nn(-c2ccccc2)c1C)c1c(N)n(Cc2ccccc2)c(=O)[nH]c1=O`, for which the molecule was called inactive.
To `CN(Cc1ccco1)c1ncnc2ccc(-c3ccc4c(ccn4C)c3)cc12` belongs “inactive”; to `COc1ccccc1C(=O)Nc1ccc2c(c1)nc(CCNC(=O)c1ccco1)n2C`, “inactive”.
The entry for `CC1(C)Cc2c(c(-c3ccco3)nc3sc4c(NCCN5CCOCC5)ncnc4c23)CO1` is “inactive”.
The entry for `CN(CCOc1ccc(Cl)cc1)C(=O)c1cccc(S(=O)(=O)N2CCN(c3ccccc3)CC2)c1` is “inactive”; for `O=C(c1cccc(S(=O)(=O)N2CCOCC2)c1)N1CCCC(C(F)(F)F)C1` (stereo not drawn) it is “inactive”; for `CCN(CC)S(=O)(=O)c1ccc(NC(=O)C2CC(=O)N(c3ccc4c(c3)OCCO4)C2)cc1` (stereo not drawn) it is “inactive”.
On to `Cn1cc(C(=O)OCC2CCN(CCNS(C)(=O)=O)CC2)c2ccccc21`, for which the call was inactive.
Take `Cc1cc(C(=O)N/N=C/c2ccc3c(c2)OCO3)c2ccccc2n1`: the molecule was called inactive.
To `COc1cc(C(=O)Nc2ccc(C)cc2)c2ccccc2n1` belongs “inactive”; to `CCOc1ccc(NC(=O)c2ccccc2NC(=O)CNC2CCCC(C)C2C)cc1` (stereo not drawn), “inactive”.
The entry for `COc1ccc(OCC(=O)N/N=C/C=C/c2ccccc2)cc1` is “inactive”; for `COc1ccc2[nH]c(C(=O)N/N=C/c3ccc(OC)c(O)c3)cc2c1` it is “inactive”; for `CC(C)C[C@@H](COCc1ccc(C(F)(F)F)cc1)N1CCN(C(=O)c2ccc(C(F)(F)F)cc2)CCC1=O` it is “inactive”.
Take `CN(CC(=O)NCCc1ccc(S(N)(=O)=O)cc1)CC(=O)Nc1ccc(Cl)c(C(F)(F)F)c1`: the result was inactive.
With `Nc1c2c(nc3ccccc13)CCCC2`, the call was inactive.
Turning to `CCOC(=O)C1CCCN(c2nc3ccccc3nc2NS(=O)(=O)c2ccc(C)cc2)C1` (stereo not drawn), the molecule was classed as inactive.
With `CCOC1=C2CN(S(=O)(=O)c3ccc(C)cc3)CC[C@@H]2N(S(=O)(=O)c2ccc(C)cc2)[C@H](c2ccccc2)C1`, the result was inactive.
On to `C[C@H]1C[C@H]2[C@@H]3CCC4=CC(=O)C=C[C@]4(C)[C@@]3(F)[C@@H](O)C[C@]2(C)[C@@]1(O)C(=O)CO`, for which the result was inactive.
Regarding `Cc1ccc(-c2ccc3c(c2)O[C@@H](CN(C)C(=O)Nc2ccc(F)cc2)[C@@H](C)CN([C@H](C)CO)S3(=O)=O)cc1`, the outcome was inactive.
For the molecule `COc1cccc(S(=O)(=O)N(C)C[C@@H]2Oc3cc(C4=CCCC4)ccc3S(=O)(=O)N([C@@H](C)CO)C[C@H]2C)c1`, the outcome was inactive.
To `Cc1ccc(-c2ccc3c(c2)O[C@H](CN(C)C(=O)Nc2ccc(C(F)(F)F)cc2)[C@@H](C)CN([C@@H](C)CO)S3(=O)=O)cc1` belongs “inactive”; to `C[C@H]1CN([C@@H](C)CO)S(=O)(=O)c2ccc(C3=CCCCC3)cc2O[C@@H]1CN(C)C(=O)Cc1ccncc1`, “inactive”; to `C[C@@H]1CN([C@H](C)CO)S(=O)(=O)c2ccc(-c3ccc(C#N)cc3)cc2O[C@H]1CN(C)Cc1ccccn1`, “inactive”.
Turning to `Cc1ccc(-c2ccc3c(c2)O[C@@H](CN(C)C(=O)Nc2ccc(F)cc2)[C@@H](C)CN([C@@H](C)CO)S3(=O)=O)cc1`, the call was inactive.
With `Cc1ccc(-c2ccc3c(c2)O[C@H](CN(C)C(=O)Nc2ccc(F)cc2)[C@@H](C)CN([C@@H](C)CO)S3(=O)=O)cc1`, the molecule was called inactive.
In the case of `C[C@@H]1CN([C@H](C)CO)S(=O)(=O)c2ccc(-c3ccc(C#N)cc3)cc2O[C@H]1CN(C)Cc1cccc(F)c1`, the outcome was inactive.
For the molecule `CC(=O)c1c(C)[nH]c(C(=O)OCc2nnc(-c3ccc([N+](=O)[O-])cc3)o2)c1C`, the call was inactive.
The entry for `C[C@@H]1CN([C@@H](C)CO)S(=O)(=O)c2ccc(C#Cc3ccc(F)cc3)cc2O[C@H]1CN(C)C(=O)c1ccccn1` is “inactive”.
Consider `Cc1ccc(-c2ccc3c(c2)O[C@H](CN(C)C(=O)Nc2ccc(C(F)(F)F)cc2)[C@H](C)CN([C@@H](C)CO)S3(=O)=O)cc1`, for which the result was inactive.
For `C[C@@H]1CN([C@H](C)CO)S(=O)(=O)c2ccc(C#CC3CC3)cc2O[C@H]1CN(C)Cc1ccccn1`, the molecule was classed as inactive.
Take `C[C@@H]1CN([C@@H](C)CO)S(=O)(=O)c2ccc(-c3ccc(C#N)cc3)cc2O[C@H]1CN(C)Cc1cccc(F)c1`: the result was inactive.
Turning to `CO[C@@H](CN(C)S(=O)(=O)c1ccc(C)cc1)[C@H](C)CN([C@@H](C)CO)S(=O)(=O)c1cccc(Cl)c1`, the molecule was classed as inactive.
Take `O=C(Cc1ccccn1)NCC[C@@H]1CC[C@H](NC(=O)Nc2ccc(C(F)(F)F)cc2)[C@@H](CO)O1`: the molecule was called inactive.
The entry for `O=C(O)c1ccccc1-c1nc(-c2ccccc2)c(-c2ccccc2)[nH]1` is “inactive”.
As to `O=C(NCc1ccccc1)C(c1ccc(-c2ccccc2)cc1)n1c(=O)c(-c2cc3ccccc3[nH]2)nc2ccccc21` (stereo not drawn), the result was inactive.
